In all, about 310,000 compounds went through this assay and about 18,000 (5.8%) were called active. Inconclusive results (about 22%) are left out. Shown is part of a subset that was picked to be rich in actives. Values without a mark were called inactive. The call rests on the fitted dose curve; in most records, active means well fitted inhibition curve with a large enough effect; inconclusive means small, poorly fitted or top-dose-only effect, or another doubt; inactive means no such curve, though single readings can be large or run the other way.

The values that follow come from PubChem BioAssay AID504832 (National Center for Advancing Translational Sciences (NCATS), 2011).
On the % scale 0 is the no-effect control and ±100 the full control effect; potency means the concentration at half of the fitted maximal effect.

A short description of this assay: Primary qHTS for delayed death inhibitors of the malarial parasite plastid, 48 hour incubation. Particulars: P. falciparum luciferase growth in erythrocytes; series mostly up to 28.7 µM; activity change, negative = inhibition: at the top concentration. Summed up: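 Luciferase-expressing P. falciparum in infected erythrocytes (2% hematocrit, 0.1% parasitemia final) in RPMI 1640/0.5% Albumax were exposed to compound for 48 hours at 37 C, 5% CO2; growth read as luminescence.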
On the technique in general: qHTS replaces the single test concentration by a dilution series.
For the compound `COc1ccc(C2=NS(=O)(=O)N(C)C(C(=O)N(C)Cc3ccccc3)=C2)cc1`, the “activity change, negative = inhibition” value was 3.56%.
Turning to `CCCn1nc(NS(=O)(=O)c2ccccc2)c2cc3cc(C)ccc3nc21`, the “activity change, negative = inhibition” value is 8.29%.
Same read-out and setting: as for `CCOC(=O)c1c(-c2ccc(C)cc2)csc1/N=C(\C)C1=C(O)c2ccccc2C1=O`, the figure is -24.3%.
For the compound `O=C(Nc1ccc(N2C(=O)c3cccc4cccc(c34)C2=O)cc1)c1ccc(N2CCCCC2)c([N+](=O)[O-])c1`, the “activity change, negative = inhibition” value was -11.8%.
Still for that read-out and setting: as for `CCN(CC(=O)Nc1c(F)cccc1F)C(=O)CN1c2cccc3cccc(c23)S1(=O)=O`, the figure is 12.2%.
Turning to `Cc1cc(C(F)F)nn1CC(=O)NC1CCCCCC1`, the “activity change, negative = inhibition” value was 10.4%.
Same read-out and setting: with `COc1ccccc1C(=O)NC(=S)Nc1ccccc1N1CCCCC1` the figure was 42.8%.
Turning to `CS(=O)(=O)Nc1ccccc1N=C(c1ccccc1)c1ccccc1`, the “activity change, negative = inhibition” value was -17.5%.
Regarding `Cc1ccc(NC(=O)COC(=O)CN2CCCCCC2=O)c(C)c1`, the “activity change, negative = inhibition” value is 19.1%.
The same measure, in the same setting: as for `Cc1cc(OCCCN2CCN(Cc3ccccc3)CC2)ccc1[N+](=O)[O-]`, the figure is 7.77%; as for `COc1ccc(CCN2C(=O)C(C)=C(C)C2=O)cc1OC`, 11%; as for `Cn1c(SCC(=O)N2CCCCC2)nc2c(c1=O)SCC2`, -1.34%.
Still for that read-out and setting: as for `COc1ccc(NC(=O)CSc2nc(C)cs2)cc1`, the figure is 29.2%; as for `COc1ccccc1N1CCN(C(=O)c2cc(-c3ccc(Cl)c(Cl)c3)on2)CC1`, -26%.
Turning to `Cc1ccc(S(=O)(=O)N2CCN(C(=O)COC(=O)c3c(C)noc3C)CC2)c(C)c1`, the “activity change, negative = inhibition” value was 52.3%.
`O=C(NNC(=O)C(O)c1ccccc1)NC1CCCCC1` (stereo unspecified): the “activity change, negative = inhibition” value is 25.1%.
As for `COc1ccc(Nc2ncc(C(=O)N3CCN(c4ccccc4OC)CC3)c3ccccc23)cc1`, the Potency is 11.7 µM (active).
On to `CCCNC(=O)c1ccc(N2CCC3(CC2)CC(c2cccc(Br)c2)=NO3)c(NC(=O)c2ccco2)c1`, for which the Potency was 0.738 µM (active).
Consider `CC1=NC2(CCCc3c2no[n+]3[O-])N(O)C1(C)C` (stereo unspecified), for which the Potency is 7.38 µM (active).
Turning to `COc1ccc(C(=O)Nc2ccc3nc(N4CCCCC4)cc(C)c3c2)cc1OC`, the Potency was 3.7 µM (active).
As for `O=C(CNc1cccc(S(=O)(=O)N2CCCCC2)c1)Nc1ccccc1F`, the “activity change, negative = inhibition” value was -12.3%.
The same measure, in the same setting: with `CCCCSCCCNC(=O)C1CCC(CNS(=O)(=O)c2ccc(NC(C)=O)cc2)CC1` (stereo unspecified) the figure was 0%; with `O=C(O)CCCC(=O)N1N=C(c2ccco2)CC1c1ccco1` (stereo unspecified), -18%.
In the case of `CCOc1ccc(C(C)NC(=O)CN2C(=O)NC3(CCCCC3)C2=O)cc1OCC` (stereo unspecified), the “activity change, negative = inhibition” value is -11.8%.
Still for that read-out and setting: as for `CCOc1cc(C2C(C(=O)c3ccco3)=C(O)C(=O)N2Cc2ccccc2)ccc1O` (stereo unspecified), the figure is 27.2%.
Regarding `Cc1cc(C)c(-c2csc(NC(=O)CCCc3nc4ccccc4c(=O)[nH]3)n2)c(C)c1`, the Potency was 0.131 µM (active).
Regarding `c1ccc2c(c1)CCc1snnc1-2`, the “activity change, negative = inhibition” value was 23.2%.
`COc1ccc(C2Nc3ccccc3C(=O)N2c2ccc(F)cc2)cc1Cn1nnc2ccccc21` (stereo unspecified): the Potency is 6.57 µM (active).
For `Cc1cc(Cl)c2oc(C(=O)N(C)C(C)c3ccccn3)c(C)c2c1` (stereo unspecified), the “activity change, negative = inhibition” value was 8.93%.
Still for that read-out and setting: with `CCOC(=O)Cc1csc(SCC(=O)Nc2ccc(C)cc2F)n1` the figure was 1.53%; with `CCCNC(=O)CSc1nc(Cc2ccccc2)nc2ccccc12`, -19.7%.
Turning to `NC(=O)CSC1=Nc2ccccc2C2=NC(CCC(=O)NCc3ccc(F)cc3)C(=O)N12` (stereo unspecified), the “activity change, negative = inhibition” value was 16.7%.
As to `CN(C)C(=O)c1ccc(NC(=O)COC(=O)c2cc3c(s2)CCCCC3)cc1`, the “activity change, negative = inhibition” value is -7.64%.
The same measure, in the same setting: as for `Cc1cccc(NC(=O)C2CCCN(C(=O)Nc3ccc(F)cc3)C2)c1C` (stereo unspecified), the figure is 0.936%; as for `CSc1nc(-c2ccccc2)nc(C(Cl)Cl)n1`, 0.843%.
Same read-out and setting: with `Cc1ccc(-c2ccnc3[nH]n(-c4ccccc4)c(=O)c23)cc1` the figure was 35.7%.
The same measure, in the same setting: as for `CCOc1ccc(NC(=O)C(C)N2C(=O)c3ccccc3C2=O)cc1` (stereo unspecified), the figure is 7.81%.
Regarding `S=C(Nc1ccc(Br)cc1)NC1CCN(Cc2ccccc2)CC1`, the Potency is 11.7 µM (active).
Consider `Cc1csc(NC(=O)CSc2nnc(-c3cccnc3)o2)n1`, for which the “activity change, negative = inhibition” value was 6.46%.
The same measure, in the same setting: with `COc1ccc2c(C)c(CCC(=O)NC3CC3)c(=O)oc2c1C` the figure was -38.6%.
Same read-out and setting: with `Cc1cc(C(F)(F)F)nc(SCC(=O)Nc2nccs2)n1` the figure was 11.1%.
As for `CC(=O)c1cccc(NC(=O)c2cc(C)nn2-c2ccccc2)c1`, the “activity change, negative = inhibition” value was -2.83% [at 0.00184 µM].
The same measure, in the same setting: as for `COc1ccc(NC(=O)CN(C)C(=O)c2ccc(COc3ccccc3)o2)cc1`, the figure is 3.34%.
Regarding `CN(CC(=O)Nc1ccc(Cl)cc1)C(=O)c1ccc(COc2ccccc2)cc1`, the “activity change, negative = inhibition” value is 10.9%.
On the same count and under the same terms, as for `COc1ccc(N2CC(NS(=O)(=O)c3ccc4ccccc4c3)CC2=O)cc1` (stereo unspecified), the figure is 9.04%.
On the same count and under the same terms, as for `COc1ccc(C)cc1N(C)C(=O)c1coc(=O)c2ccccc12`, the figure is -11.7%.
In the case of `COc1ccc(CSc2nc(N3CCOCC3)c3c(c2C#N)CC(C)(C)OC3)cc1`, the Potency is 11.7 µM (active).
Regarding `CC(C)C(=O)N1CCN(c2nc(-c3ccccc3)c3c(c2C#N)CC(C)(C)OC3)CC1`, the Potency was 13.1 µM (active).
`Cc1ccccc1NC(=O)C1CCN(C(=O)NC2CCCCC2)CC1`: the “activity change, negative = inhibition” value was -4.55%.
As to `COc1ccc(CCN(C(=O)COc2ccccc2)c2nc(-c3ccccc3)cs2)cc1OC`, the Potency was 10.4 µM (active).
`O=C(Nc1ccc(S(=O)(=O)N2CCCCC2)cc1)C1CCN(C(=O)c2ccc(F)cc2)CC1`: the Potency was 9.28 µM (active).
